For some of these results: Measured potencies and affinities stand elsewhere.
Key:
Parameters in all cases: scale not given: direction of the effect not stated beside the values
[1] = target: Protein translocase subunit SecA (Escherichia coli (strain K12)) (UniProt P10408); experiment: Assay to Identify E. coli SecA ATPase Inhibitors; assay type: functional; details: 30 µM
[2] = target: T1, Ubiquitin-activating enzyme e1, putative (Leishmania donovani (strain BPK282A1)) (UniProt E9BSI1); experiment: Leishmania donovani Ubiquitin Activating Enzyme (LdE1); assay type: functional; details: 30 µM
T1 sequence (whole entry): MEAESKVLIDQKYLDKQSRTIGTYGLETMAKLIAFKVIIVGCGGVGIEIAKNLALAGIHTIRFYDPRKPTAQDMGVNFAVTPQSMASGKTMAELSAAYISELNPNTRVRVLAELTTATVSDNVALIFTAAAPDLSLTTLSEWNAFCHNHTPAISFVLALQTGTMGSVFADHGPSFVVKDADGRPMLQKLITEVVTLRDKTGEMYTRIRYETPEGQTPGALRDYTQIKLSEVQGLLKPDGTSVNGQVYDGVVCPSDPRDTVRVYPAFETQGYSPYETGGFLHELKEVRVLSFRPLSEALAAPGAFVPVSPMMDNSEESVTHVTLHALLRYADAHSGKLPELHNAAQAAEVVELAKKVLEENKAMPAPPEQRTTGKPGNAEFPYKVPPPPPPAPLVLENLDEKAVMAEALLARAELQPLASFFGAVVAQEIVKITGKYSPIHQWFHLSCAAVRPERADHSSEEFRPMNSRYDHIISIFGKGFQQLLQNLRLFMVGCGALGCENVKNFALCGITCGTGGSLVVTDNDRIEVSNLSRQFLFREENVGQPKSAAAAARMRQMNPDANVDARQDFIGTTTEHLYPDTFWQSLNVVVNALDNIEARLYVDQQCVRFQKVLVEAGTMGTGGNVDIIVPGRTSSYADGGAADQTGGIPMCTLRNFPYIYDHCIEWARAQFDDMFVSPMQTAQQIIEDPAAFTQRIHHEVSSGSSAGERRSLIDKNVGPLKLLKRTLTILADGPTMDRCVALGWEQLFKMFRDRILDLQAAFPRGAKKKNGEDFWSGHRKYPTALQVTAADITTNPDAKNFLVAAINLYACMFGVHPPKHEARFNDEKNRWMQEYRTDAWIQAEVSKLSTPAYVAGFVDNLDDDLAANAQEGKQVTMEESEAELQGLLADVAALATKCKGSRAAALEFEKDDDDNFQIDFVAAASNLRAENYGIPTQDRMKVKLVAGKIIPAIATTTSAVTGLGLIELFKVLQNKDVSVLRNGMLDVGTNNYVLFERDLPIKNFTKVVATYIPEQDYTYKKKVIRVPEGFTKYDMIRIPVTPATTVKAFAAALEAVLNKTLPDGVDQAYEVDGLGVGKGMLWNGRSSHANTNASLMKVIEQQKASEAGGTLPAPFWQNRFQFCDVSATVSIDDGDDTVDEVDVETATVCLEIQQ

[3] = target: AMP-activated protein kinase, AMPK (Homo sapiens) (UniProt P54646+O43741+P54619+Q9UGJ0+Q9Y478+Q13131+Q9UGI9); experiment: AMP-dependent Kinase enzyme assay. An in vitro enzyme assay that detects ADP turnover that is directly proportional to AMPK activity. This uses naive AMPK that is activated during the assay with MK-8722; assay type: functional; details: 30 µM
[4] = target: Sialic acid-binding Ig-like lectin 9 (Homo sapiens) (UniProt Q9Y336); experiment: Hs-Siglec9 ALPHAscreen SOP 20170721; details: 10 µM
Sialic acid-binding Ig-like lectin 9 (Homo sapiens), sequence (Q9Y336 whole entry): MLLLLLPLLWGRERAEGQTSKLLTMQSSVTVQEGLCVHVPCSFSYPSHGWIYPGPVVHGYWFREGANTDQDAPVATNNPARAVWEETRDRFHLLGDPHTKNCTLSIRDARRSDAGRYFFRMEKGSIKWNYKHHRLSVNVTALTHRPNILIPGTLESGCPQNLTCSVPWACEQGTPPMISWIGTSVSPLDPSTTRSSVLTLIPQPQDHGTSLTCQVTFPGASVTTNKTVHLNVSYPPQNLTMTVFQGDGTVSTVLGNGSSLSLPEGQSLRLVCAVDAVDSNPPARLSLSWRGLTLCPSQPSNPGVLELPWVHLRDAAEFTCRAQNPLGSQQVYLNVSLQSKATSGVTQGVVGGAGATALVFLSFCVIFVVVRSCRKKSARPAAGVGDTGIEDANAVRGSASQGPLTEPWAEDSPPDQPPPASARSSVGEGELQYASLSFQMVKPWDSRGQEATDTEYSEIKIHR

[5] = system: Trypanosoma cruzi; experiment: Trypanosoma cruzi phosphomannomutase and mannose-1-phosphate guanylyltransferase assay; assay type: functional; details: 10 µM
[6] = target: T2, Arginase-2, mitochondrial (Homo sapiens) (UniProt P78540); experiment: in vitro enzyme assay to detect the production of urea directly proportional to the activity of Arginase II; assay type: functional; details: 33.3 µM; note: in the data most compounds retested in dose-response had high values
T2 sequence (whole entry): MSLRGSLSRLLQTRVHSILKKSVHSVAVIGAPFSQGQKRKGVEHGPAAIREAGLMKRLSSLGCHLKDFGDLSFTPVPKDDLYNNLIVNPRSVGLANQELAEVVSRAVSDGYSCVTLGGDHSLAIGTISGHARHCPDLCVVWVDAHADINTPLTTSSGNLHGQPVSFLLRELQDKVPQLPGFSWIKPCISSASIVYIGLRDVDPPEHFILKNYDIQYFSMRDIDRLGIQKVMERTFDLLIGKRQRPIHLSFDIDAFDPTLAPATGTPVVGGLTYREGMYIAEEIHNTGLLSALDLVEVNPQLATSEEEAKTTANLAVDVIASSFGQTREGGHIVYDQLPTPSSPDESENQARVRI

[7] = target: T3, Proteasome subunit beta (Trypanosoma cruzi) (UniProt O96673); experiment: Trypanosoma cruzi proteasome chymotrypsin-like activity (TcProtChymo) assay.; note: in the data most compounds retested in dose-response had high values; assay type: functional; details: 9.37 µM
T3 sequence (whole entry): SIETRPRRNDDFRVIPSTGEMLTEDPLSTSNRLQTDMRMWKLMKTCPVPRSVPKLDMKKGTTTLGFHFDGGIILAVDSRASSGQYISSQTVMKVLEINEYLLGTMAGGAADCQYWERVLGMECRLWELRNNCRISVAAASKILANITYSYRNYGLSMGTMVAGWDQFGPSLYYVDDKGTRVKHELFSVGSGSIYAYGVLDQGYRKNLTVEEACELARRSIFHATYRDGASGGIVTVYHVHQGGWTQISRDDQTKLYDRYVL

[8] = organism: Homo sapiens; experiment: To identify inhibition of the IFN signalling (Jak-Stat) pathway via expression of an eGFP reporter gene under the control of an IFN-stimulated response element (ISRE) containing MxA promoter.; assay type: functional; details: 30 µM
[9] = target: T4, Tyrosyl-tRNA synthetase, putative (Trypanosoma cruzi (strain CL Brener)) (UniProt Q4DSP6); experiment: Trypanosoma cruzi tyrosyl tRNA synthetase (TcYRS) _High Tyrosine SOP; assay type: functional; details: 30 µM; note: in the data most compounds retested in dose-response had high values
T4 sequence (whole entry): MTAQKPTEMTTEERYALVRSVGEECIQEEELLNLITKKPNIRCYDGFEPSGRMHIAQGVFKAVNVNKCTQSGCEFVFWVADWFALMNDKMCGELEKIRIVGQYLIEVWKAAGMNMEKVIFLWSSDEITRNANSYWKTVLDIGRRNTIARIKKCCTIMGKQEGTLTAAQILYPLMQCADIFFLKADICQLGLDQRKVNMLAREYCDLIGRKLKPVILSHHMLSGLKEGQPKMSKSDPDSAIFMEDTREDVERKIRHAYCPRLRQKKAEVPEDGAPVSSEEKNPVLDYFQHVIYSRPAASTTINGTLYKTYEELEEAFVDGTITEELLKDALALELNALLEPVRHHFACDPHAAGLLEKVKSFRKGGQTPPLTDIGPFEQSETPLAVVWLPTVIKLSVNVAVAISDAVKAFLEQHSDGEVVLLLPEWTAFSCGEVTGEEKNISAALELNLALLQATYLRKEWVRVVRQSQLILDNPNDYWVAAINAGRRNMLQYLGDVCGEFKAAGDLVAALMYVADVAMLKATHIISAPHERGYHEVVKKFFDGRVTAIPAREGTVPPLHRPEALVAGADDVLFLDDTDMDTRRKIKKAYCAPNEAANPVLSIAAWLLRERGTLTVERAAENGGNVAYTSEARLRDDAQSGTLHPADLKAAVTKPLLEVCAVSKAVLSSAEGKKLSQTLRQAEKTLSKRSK

[10] = target: T4, Tyrosyl-tRNA synthetase, putative (Trypanosoma cruzi (strain CL Brener)); experiment: Trypanosoma cruzi tyrosyl tRNA synthetase (TcYRS) SOP; assay type: functional; details: 30 µM
[11] = target: Chromo domain-containing protein 1 (Saccharomyces cerevisiae (strain ATCC 204508 / S288c) (Baker's yeast)) (UniProt P32657); experiment: ScCHD-1 Enzyme Inhibition Assay; assay type: functional; details: 30 µM; note: in the data most compounds retested in dose-response had high values
Chromo domain-containing protein 1 (Saccharomyces cerevisiae (strain ATCC 204508 / S288c) (Baker's yeast)), sequence (P32657 whole entry, the tested form may be a part): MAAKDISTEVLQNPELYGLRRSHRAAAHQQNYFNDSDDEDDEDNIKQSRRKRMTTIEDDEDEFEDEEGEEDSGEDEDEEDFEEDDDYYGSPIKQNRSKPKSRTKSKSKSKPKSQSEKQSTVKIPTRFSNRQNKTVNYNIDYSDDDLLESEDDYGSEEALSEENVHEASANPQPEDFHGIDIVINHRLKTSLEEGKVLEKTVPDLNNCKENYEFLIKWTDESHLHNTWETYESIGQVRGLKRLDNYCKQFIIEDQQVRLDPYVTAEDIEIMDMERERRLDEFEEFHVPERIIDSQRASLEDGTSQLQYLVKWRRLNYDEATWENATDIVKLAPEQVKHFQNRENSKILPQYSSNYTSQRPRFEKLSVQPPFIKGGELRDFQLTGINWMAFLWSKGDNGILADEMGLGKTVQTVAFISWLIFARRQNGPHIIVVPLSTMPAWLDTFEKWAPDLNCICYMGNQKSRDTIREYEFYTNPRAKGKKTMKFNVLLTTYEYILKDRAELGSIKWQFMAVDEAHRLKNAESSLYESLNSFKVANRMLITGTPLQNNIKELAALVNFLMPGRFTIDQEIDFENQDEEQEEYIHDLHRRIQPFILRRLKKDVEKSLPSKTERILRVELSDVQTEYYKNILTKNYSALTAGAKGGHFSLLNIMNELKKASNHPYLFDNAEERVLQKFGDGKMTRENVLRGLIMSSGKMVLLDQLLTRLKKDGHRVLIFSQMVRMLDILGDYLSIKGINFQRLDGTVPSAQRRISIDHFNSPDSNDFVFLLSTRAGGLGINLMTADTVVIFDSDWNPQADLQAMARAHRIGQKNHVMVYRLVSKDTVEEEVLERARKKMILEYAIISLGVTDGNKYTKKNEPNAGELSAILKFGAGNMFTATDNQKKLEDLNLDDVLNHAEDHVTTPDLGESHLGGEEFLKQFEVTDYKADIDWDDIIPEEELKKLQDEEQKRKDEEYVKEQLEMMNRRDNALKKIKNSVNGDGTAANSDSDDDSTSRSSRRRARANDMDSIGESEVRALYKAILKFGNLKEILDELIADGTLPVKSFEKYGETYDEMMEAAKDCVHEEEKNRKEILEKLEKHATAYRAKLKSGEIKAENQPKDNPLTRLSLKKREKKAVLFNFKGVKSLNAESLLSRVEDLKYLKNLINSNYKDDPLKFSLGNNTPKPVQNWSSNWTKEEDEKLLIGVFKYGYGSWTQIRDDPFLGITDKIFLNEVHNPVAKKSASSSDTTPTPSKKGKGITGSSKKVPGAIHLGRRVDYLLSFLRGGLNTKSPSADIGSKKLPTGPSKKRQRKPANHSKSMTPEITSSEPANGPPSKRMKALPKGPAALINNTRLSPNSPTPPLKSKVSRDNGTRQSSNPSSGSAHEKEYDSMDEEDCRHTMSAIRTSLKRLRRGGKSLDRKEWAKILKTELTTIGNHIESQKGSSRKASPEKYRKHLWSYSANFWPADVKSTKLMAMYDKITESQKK

Protein translocase subunit SecA (Escherichia coli (strain K12)), sequence (P10408 whole entry): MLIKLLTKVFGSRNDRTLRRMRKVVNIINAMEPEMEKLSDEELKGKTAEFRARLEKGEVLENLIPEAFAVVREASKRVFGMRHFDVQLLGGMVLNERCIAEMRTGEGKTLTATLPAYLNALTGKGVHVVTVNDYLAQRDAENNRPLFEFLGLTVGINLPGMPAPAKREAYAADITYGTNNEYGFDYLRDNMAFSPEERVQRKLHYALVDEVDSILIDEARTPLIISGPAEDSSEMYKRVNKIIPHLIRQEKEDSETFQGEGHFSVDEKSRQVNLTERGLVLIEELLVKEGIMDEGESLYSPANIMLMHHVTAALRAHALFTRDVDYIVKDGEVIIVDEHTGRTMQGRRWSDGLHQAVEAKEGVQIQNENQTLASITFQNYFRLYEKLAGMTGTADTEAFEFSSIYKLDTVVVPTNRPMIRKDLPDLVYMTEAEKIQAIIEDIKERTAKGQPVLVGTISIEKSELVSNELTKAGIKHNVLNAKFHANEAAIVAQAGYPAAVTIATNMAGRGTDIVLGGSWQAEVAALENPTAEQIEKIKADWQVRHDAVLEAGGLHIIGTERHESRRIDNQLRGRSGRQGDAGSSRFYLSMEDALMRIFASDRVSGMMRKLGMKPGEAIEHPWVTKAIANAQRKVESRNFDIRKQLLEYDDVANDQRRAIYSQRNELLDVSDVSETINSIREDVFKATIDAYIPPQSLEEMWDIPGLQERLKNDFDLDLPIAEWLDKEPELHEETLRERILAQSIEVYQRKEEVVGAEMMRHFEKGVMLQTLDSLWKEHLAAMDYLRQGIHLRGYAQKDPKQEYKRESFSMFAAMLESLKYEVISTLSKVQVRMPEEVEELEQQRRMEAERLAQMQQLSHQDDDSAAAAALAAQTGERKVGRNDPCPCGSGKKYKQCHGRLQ

Structure (SMILES) | Percent Effect [1] | Percent Effect [2] | Percent Effect [3] | Percent Effect [4] | Percent Effect [5] | Percent Effect [6] | Percent Effect [7] | Percent Effect [8] | Percent Effect [9] | Percent Effect [10] | Percent Effect [11]
CCn1nnc2c1C(COC)CN(Cc1ccsc1)C2 (stereo not given) | -6.4% | 5.41% | 1.42% | -2.12% | -5.77% | -2.73% | 10.2% | -14.5% | 2.15% | 3.7% | -3.53%
Cc1cc(C)c(OCC(=O)NS(=O)(=O)c2cccnc2)c(C)c1 | -3.5% | 21.1% | -5.54% | 1.96% | 3.95% | -0.766% | 16% | 6.77% | 10.3% | 24.4% | -14%
Cc1cccc(C(=O)NCc2ccc(N3CCCCC3)nc2)n1 | -0.795% | 13.9% | 3.85% | 4.23% | -2.97% | -1.5% | 11.8% | 24.3% | 8.33% | 15.2% | -1.41%
O=C(NCC1(N2CCOCC2)CCSC1)Nc1ccc(F)cc1 (stereo not given) | 0.856% | 5.41% | -4.15% | 1.34% | 0.193% | -2.86% | 17.9% | -10.2% | 5.82% | 9.76% | -1.18%
CCCC(=O)N1CC[C@@H]2[C@H](CC1)N(Cc1cccnc1)CCS2(=O)=O | -8.11% | 5.41% | 3.63% | -1.04% | -0.586% | 2.5% | 6.85% | 0.118% | 8.91% | 8.54% | -3.88%
CC(C)N(C)CCCNC(=O)c1cnc(-c2ccccc2)nc1 | -6.93% | 21.6% | 1.03% | 23.6% | 6.75% | 7.2% | 8.67% | -4.42% | 4.3% | 18.5% | -10.6%
O=C(COc1coc(CN2CCCCC2)cc1=O)Nc1ccc(Cl)cc1 | -3.05% | 1.33% | 4.41% | 7% | -0.982% | -7.92% | 6.1% | -11.6% | 6.35% | 10.3% | 0.832%
COc1cc2nc(C)n(CC(=O)O)c(=O)c2cc1OC | -4.09% | 6.67% | 6.76% | 2.01% | -0.982% | 1.23% | 13.1% | 19.2% | 8.47% | 12.8% | -7.94%
C=Cn1ncc(CN2C[C@@H]3CCCN3C[C@H]2CCSC)c1C | -0.255% | 1.35% | 5.26% | 9.13% | 4.94% | -1.16% | 9.36% | 15.9% | 1.07% | 1.3% | -6.62%
CCN1Cc2c(C(=O)NCC3CC3)ncn2-c2ccccc2S1(=O)=O | 3.87% | -5.48% | -3.01% | 4.85% | 3.37% | -0.399% | 16% | -1.54% | 0% | 18.5% | -2.17%
Cc1cnn(C2CN(Cc3ccc4c(c3)OCCO4)C2)c1 | -0.648% | -2.67% | -8.78% | 1.34% | -2.04% | -1.56% | 19.9% | 8.06% | 8.2% | 16.1% | -8.99%
Cn1cccc1C(CNC(=O)c1ccc(F)cc1F)N1CCCCCC1 (stereo not given) | -3.52% | 15.6% | -9.64% | -10.9% | 6.21% | -3.23% | 17.9% | 11% | 8.47% | 21.8% | -12.6%
CN1C(=O)C(C)(C)COc2cc(NS(=O)(=O)Cc3ccccc3)ccc21 | -1.91% | 16.4% | -12.8% | -8.62% | 3.72% | -2.73% | 15.6% | 57.7% | 7.53% | 12.5% | -6.62%
O=C(CCc1ccccn1)N1CCN(C(=O)CC2CCCCC2)CC1 | -6.55% | 15.6% | -6.12% | -12.3% | 4.41% | -5.68% | 10.9% | 4.51% | 5.71% | 18.8% | -18.5%
Cc1cc(C(N)=O)ccc1NC(=O)c1nc(N2CCCC2)ncc1Cl | 0.24% | 0% | -4.73% | -1.27% | -8.4% | 6.67% | 11.1% | 1.42% | 5.94% | 3.66% | 2.96%
Cc1ncc(CNC(=O)N(C)C2CCN(c3ccccc3)C2=O)s1 (stereo not given) | -4.68% | 5.26% | 1.78% | -2.39% | -4.51% | 3.45% | 4.51% | 15.1% | 2.45% | 0% | -3.16%
CC(=O)N1CCN(C(=O)C2SCCc3sccc32)CC1 (stereo not given) | -7.67% | 0% | -1.92% | 7.24% | -2.15% | -0.833% | 2.11% | 6.62% | 3.96% | -1.22% | 0.658%
CC(C)Oc1ncccc1CNC(=O)C1CCCN(C(=O)C2CC2)C1 (stereo not given) | -5.21% | 5.26% | -7.89% | -1.61% | -4.89% | 0% | 7.52% | 24.1% | 2.45% | 7.32% | -4.9%
CNC(=O)COc1ccc(CNCc2ccc(F)cc2F)cc1 | -3.24% | 6.94% | 7.47% | -14.2% | -5.93% | -1.32% | 18.6% | 6.07% | 4.21% | 5.13% | -3.63%
CCOCCCNC(=O)c1ccccc1S(C)(=O)=O | -4.36% | 0% | 7.43% | 5.86% | 2.82% | -8.28% | 11.6% | -12.4% | 1.06% | 5.2% | 0.767%
